This passage reports growth results from PubChem BioAssay (NCI).

Molecules are shown by their SMILES. Several values for one entry are separate records, joined by “and”; a condition that tells them apart may be missing. Equal entries are not always repeated. Compounds without any hit were thinned out: in the full panel of roughly 83,000, 20% have a hit.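 Negative percent growth values reflect cell death: -40 means 40% of the cells present at the start died, and -100 means all died.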 Unmarked numbers belong to inactive results. Activity calls are given as the source filed them. How the source made its calls: active means growth percent below 10; inactive means the rest.

What all share (test): NCI-60 one-dose screen, 48 h (100 = growth as untreated, 0 = no growth, -100 = all killed)
Assay [1] relates to NCI-H23 lung. To be noted: 10 µM.
Assay [2] deals with A549/ATCC NSCLC. To be noted: 10 µM.
The subject of assay [3] is K-562 leukemia. The settings on record: 10 µM.
The test system of assay [4] is MDA-MB-231 breast. The settings on record: 10 µM.
The subject of assay [5] is UO-31 renal. To be noted: 10 µM.
For assay [6], the system named is CAKI-1 renal. The settings on record: 10 µM.
The subject of assay [7] is MOLT-4 leukemia. The settings on record: 10 µM.
For assay [8], the system named is SR leukemia. The settings on record: 10 µM.
For assay [9], the system named is OVCAR-3 ovarian. To be noted: 10 µM.
For assay [10], the system named is HS 578T breast. The settings on record: 10 µM.
For assay [11], the system named is SW-620 colon. The settings on record: 10 µM.
Assay [12] has as its system MDA-MB-468 breast. The settings on record: 10 µM unless noted.
In assay [13] the test system is SNB-75 CNS. The settings on record: 10 µM.
Assay [14] concerns PC-3 prostate. To be noted: 10 µM.
The test system of assay [15] is LOX IMVI melanoma. To be noted: 10 µM.
Assay [16] relates to ACHN renal. The settings on record: 10 µM.
Assay [17] deals with HCC-2998 colon. The settings on record: 10 µM.
Assay [18] deals with SK-MEL-28 melanoma. To be noted: 10 µM.
In assay [19] the test system is BT-549 breast. The settings on record: 10 µM.
In assay [20] the test system is KM12 colon. The settings on record: 10 µM.

For `CC[C@]12C=CCN3CC[C@@]4(c5ccc(OC)cc5N(C)[C@H]4[C@@](O)(C(=O)OC)[C@@H]1OC(=O)CCCC[P+](c1ccc(C)cc1)(c1ccc(C)cc1)c1ccc(C)cc1)[C@@H]32`, the growth was -92.4% (active) in assay [1]; -92.2% (active) in assay [2]; 0.797% (active) in assay [3]; -97.2% (active) in assay [4]; -96% (active) in assay [5]; -95.2% (active) in [6]. In addition, the growth was -25% (active) in assay [7]; 25.8% in [8]; -77.1% (active) in [9]; -69.9% (active) in assay [10]; -88.1% (active) in assay [11]; -92.5% (active) in [12].
In the case of `CC[C@]12C=CCN3CC[C@@]4(c5ccc(OC)cc5N(C)[C@H]4[C@@](O)(C(=O)OC)[C@@H]1OC(=O)CCC[P+](c1ccc(F)cc1)(c1ccc(F)cc1)c1ccc(F)cc1)[C@@H]32`, the growth in assay [1] is 35.5%; in assay [2] it was 54.5%; in assay [3], 21.6%; in assay [4] it was 22%; in assay [13], 39.9%; in [14] it was 16.7%. Moreover, the growth in [15] is 31%; in [5] it was 81.5%; in assay [16], 101%; in [6], 73.1%; in [7], 37.1%; in [8], 42.6%. Further, the growth in assay [9] was 21.1%; in [10], 19.1%; in assay [11], 45.3%; in [17], 22.4%; in [12] it was -74.6% (active).
Consider `CC[C@]12C=CCN3CC[C@@]4(c5ccc(OC)cc5N(C)[C@H]4[C@@](O)(C(=O)OC)[C@@H]1OC(=O)CCC[P+](C1CCCCC1)(C1CCCCC1)C1CCCCC1)[C@@H]32`, for which the growth was -4.73% (active) in assay [1]; 14.1% in assay [2]; 3.31% (active) in assay [3]; -90.8% (active) in assay [4]; -61.4% (active) in assay [13]; -12% (active) in assay [14]. Moreover, the growth in assay [18] was -85.9% (active); in [16], 32%; in assay [7], 2.35% (active); in assay [8], 29.1%; in [9] it was -48.6% (active); in assay [10], -33% (active). Besides, the growth in assay [19] was -97.4% (active); in assay [11] it was 3.91% (active); in assay [17] it was -92.6% (active); in assay [12], -79.6% (active).
With `CC1=C(CCC=NNC(N)=O)C2=C(C)C3(CC3)[C@@](C)(O)C(=O)C2=C1`, the growth in assay [1] is -78.2% (active); in [2], -28.6% (active); in [4] it was -59.7% (active); in assay [13] it was -96.2% (active); in assay [5], -65.2% (active); in assay [16] it was -37.7% (active). Also, the growth in assay [6] was -59.8% (active); in assay [10], -24.5% (active); in assay [11], -20.7% (active); in assay [20], 1% (active); in assay [12] it was -81.5% (active) and -65.8% (active).
Take `CC1=C2C(=C[C@@](C)(COP(=O)(Oc3ccccc3)Oc3ccccc3)[C@@H]2O)C(=O)[C@@](C)(O)C12CC2`: the growth in assay [1] is -84.6% (active); in assay [2], -53.9% (active); in assay [4], -79.2% (active); in [18], -88.1% (active); in assay [9], -75.4% (active); in [10] it was -25.2% (active). In addition, the growth in assay [19] was -2.47% (active); in [11], 29.8%; in [12] it was -89.8% (active).
For the molecule `CC1=C(C=O)C2=C(C)C3(CC3)[C@@](C)(O)C(=O)C2=C1`, the growth is 10.3% in [1]; 17.8% in assay [2]; -43.4% (active) in assay [4]; 11.2% in assay [5]; 31.7% in [6]; 36.3% in assay [10]. Also, the figures for the growth in assay [11], in assay [17] and in assay [12] were -15.8% (active), 17.2% and -33.8% (active), respectively.
Take `O=C(/C=C/c1ccc(F)cc1)c1nc2ccccc2n1Cc1ccc(F)cc1`: the growth in assay [1] is 14.6%; in assay [2], 27.2%; in assay [3], 1.64% (active); in assay [13], 20.6%; in assay [6], 43.9%; in assay [7] it was 1.05% (active). Further, the growth in assay [8] is 1.79% (active); in assay [9] it was 22.9%; in assay [20], -4.81% (active); in [12] it was -15.7% (active).
For `O=C(/C=C/c1ccc(Cl)cc1)c1nc2ccccc2n1Cc1ccc(Br)cc1`, the growth in assay [1] is 61.9%; in assay [2], 73.4%; in [3], 13.6%; in assay [13], 79.2%; in assay [18], 80.1%; in assay [16], 51.1%. For the same molecule, the growth in [7] was -0.283% (active); in assay [8], 5.41% (active); in assay [9], 38.2%; in [17], 65.3%; in assay [12], 9.05% (active).
Regarding `CC12OOC(C)(OO1)C2CCC(=O)OCCNc1ccnc2cc(Cl)ccc12` (configuration not stated), the growth was 4.36% (active) in assay [1]; 9.38% (active) in assay [2]; 3.42% (active) in assay [3]; 91.5% in assay [4]; -93.8% (active) in assay [16]; -79.4% (active) in assay [6]. In addition, the growth was 26.1% in assay [7]; -27% (active) in assay [8]; -65.9% (active) in assay [9]; 95.2% in [10]; 7.3% (active) in [11]; -51.6% (active) in assay [12].
Consider `COC(=O)CCn1c(-c2ccc(-n3cc(-c4ccc(O[C@H]5O[C@@H]6OC7(C)CC[C@H]8[C@H](C)CC[C@@H]([C@H]5C)[C@@]68OO7)cc4)nn3)cc2)nc2ccccc21`, for which the growth in [1] is 13.6%; in [3], 21%; in assay [4] it was 35%; in assay [13], 48.5%; in [14], 25.7%; in [16] it was 8.18% (active). Moreover, the growth in assay [6] is 13.7%; in assay [7] it was 11%; in assay [8], -11.8% (active); in [10], 30.3%; in assay [19], -7.77% (active); in assay [11] it was 23.9%. In addition, the growth in assay [12] is 11.1%.
On to `O=C(/C=C/c1cccc(Br)c1)c1nc2ccccc2n1Cc1ccc(F)cc1`, for which the growth in assay [1] is 34%; in assay [2] it was 52.2%; in [3], 5.36% (active); in assay [16], 40.7%; in [6], 54.4%; in assay [7] it was 3.41% (active). For the same molecule, the growth is -7.31% (active) in [8]; 22.1% in assay [9]; 12.5% in [19]; 25% in assay [17]; 41.4% in assay [20]; 4.89% (active) in [12].
